Assay outcomes (PubChem BioAssay)
Rows were chosen to be rich in hits. Some 1.4% of all compounds tested hit in one or more screens of this group.
Casp6 inh = human caspase-6 inhibitors, primary screen, biochemical, VEID-R110 fluorescence, single point, set 2; actives 0.53% (n = 350,000); purified caspase-6, Z-VEID-R110 cleavage fluorescence; inhibition, % at 12.5 µM;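 active = mean inhibition across replicates at least about 35%, with every replicate also reaching that limit, limit read from the data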;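 also: 0% = median of neutral control wells and 100% = no fluorescence left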
LEDGF integ inh = blockers of LEDGF/p75-dependent integrase strand transfer – biochemical, TR-FRET, high throughput, primary screen; HIV-1 integrase (with human LEDGF/p75); TR-FRET IN-LEDGF/p75 DNA integration, Eu/Cy5; inhibition, % at 3.7 µM; actives 0.64% (n = 370,000); AID 743269, 2014;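 active = inhibition above the screen-wide mean plus 3 SD, cut at about 13% in these data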;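 also: signal is the Cy5 over europium emission ratio at 671 and 618 nm; 0% = plate median of compound wells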
MBD2 inh = inhibitors of MBD2 binding to methylated DNA, primary screen, biochemical, TR-FRET, DNA-binding domain, human. Methyl-CpG-binding domain protein 2 (Homo sapiens), Q9UBB5. MBD2 binding to methylated oligonucleotide. inhibition, % at 4.4 µM. actives 0.31% (n = 370,000). AID 686964, 2013; in the data active = inhibition above about 13%
Target sequence (Q9UBB5 whole entry, looked up, the tested form may be a part): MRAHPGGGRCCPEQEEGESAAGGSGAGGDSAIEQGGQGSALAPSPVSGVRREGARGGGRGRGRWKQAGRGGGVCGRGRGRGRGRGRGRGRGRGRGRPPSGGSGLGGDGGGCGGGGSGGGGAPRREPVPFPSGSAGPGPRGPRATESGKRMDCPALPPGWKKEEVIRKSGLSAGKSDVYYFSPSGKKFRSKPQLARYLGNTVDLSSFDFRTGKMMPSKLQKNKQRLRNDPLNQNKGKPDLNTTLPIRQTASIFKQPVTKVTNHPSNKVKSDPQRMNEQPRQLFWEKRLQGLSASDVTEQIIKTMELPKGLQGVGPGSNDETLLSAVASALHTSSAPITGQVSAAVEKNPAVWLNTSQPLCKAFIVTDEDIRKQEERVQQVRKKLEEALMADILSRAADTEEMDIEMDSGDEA
UHRF1 binding = UHRF1 methylated DNA binding inhibitors, primary screen, counter-screen for MBD2 inhibitor project, biochemical, TR-FRET, human UHRF1, single concentration. E3 ubiquitin-protein ligase UHRF1 (Homo sapiens), Q96T88. UHRF1 binding to methylated oligo. inhibition, % at 4.4 µM. actives 0.75% (n = 370,000). AID 687016, 2013; in the data active = inhibition above about 21%;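 also: UHRF1 SRA domain binding a hemimethylated CpG hairpin DNA probe; 0% = median of test compound wells and 100% = reference inhibitor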
IN multimer act = HIV-1 IN multimer formation enhancers, counter-screen for LEDGF/p75 integration inhibitor project, biochemical, TR-FRET; shares compounds with LEDGF integ inh; TR-FRET HIV-1 integrase multimerization; activation, % at 7.7 µM; actives 17% (n = 2,000); AID 1053131, 2014; in the data active = activation above about 8.9%
TRFRET interf = TR-FRET optical interference artefacts, confirmation, artefact control for LEDGF/p75-dependent integration inhibitor project, biochemical, HIV-1 IN multimerization. AID 1053135, 2014. shares compounds with LEDGF integ inh. inhibition, % at 7.7 µM. TR-FRET optical interference counterscreen. 2,000 tested, under 10 active;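 active = inhibition above the mean over all tested compounds plus 3 SD, which no compound reached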;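 also: 0% = integrase with antibodies and DMSO and 100% = antibodies without integrase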
IN-LEDGF confirm = inhibitors of HIV-1 IN-LEDGF/p75 DNA integration, confirmation, biochemical, TR-FRET; shares compounds with LEDGF integ inh; TR-FRET LEDGF/p75-dependent HIV-1 integration; inhibition, % at 3.7 µM; actives 36% (n = 2,000); in the data active = inhibition above about 14%
* marks the source's active call; other numbers are inactive results; ! = a repeat was not active.

How did Nc1ccc(C(=O)N/N=C/c2cn(Cc3ccccc3)c3ccccc23)cc1 do in these assays?
Casp6 inh: -3; LEDGF integ inh: 6; MBD2 inh: 2; UHRF1 binding: -3

Results for O=C1CN(Cc2ccccc2)C[C@H]2[C@H](c3ccc(Br)cc3)[C@H](CO)N12 ?
Casp6 inh: 4

Results for Nc1cc2cccnc2cc1Cl ?
Casp6 inh: 62*; LEDGF integ inh: 18*; MBD2 inh: -3; UHRF1 binding: 7; IN multimer act: 5; TRFRET interf: -16; IN-LEDGF confirm: 27*

What do the screens show for `O=C(O)c1ccccc1C(=O)Nc1ccccc1`?
LEDGF integ inh: 2; MBD2 inh: -1; UHRF1 binding: 1

What do the screens show for `CCOc1ccc(NC(=S)Nc2ccc3nsnc3c2)cc1`?
LEDGF integ inh: 40*; MBD2 inh: -9; UHRF1 binding: 10; IN multimer act: 8; TRFRET interf: -30; IN-LEDGF confirm: 74*

What do the screens show for `CCOC(=O)[C@@H]1[C@H]2COc3cc(OC)ccc3[C@@H]2N2C(=O)N(c3cccc(C)c3)C(=O)[C@]12C`?
Casp6 inh: -1; LEDGF integ inh: -1; MBD2 inh: 0; UHRF1 binding: -2

What do the screens show for `CC(C)C[C@H]1CN(CCCC[C@@H]2CNC(=O)C(=O)N2CC2CCCCC2)C(=O)C(=O)N1CCc1ccccc1`?
Casp6 inh: 0; LEDGF integ inh: 6; MBD2 inh: 4; UHRF1 binding: 21*

What do the screens show for `COc1ccc2c(c1)C(c1ccc(C)o1)=NNC(c1cccnc1)=N2`?
Casp6 inh: -1; LEDGF integ inh: 19*; MBD2 inh: -3; UHRF1 binding: 1; IN multimer act: 1; TRFRET interf: -4; IN-LEDGF confirm: -4

What do the screens show for `Cc1nnc(SCC(=O)Nc2ccc(Cl)cn2)n1Cc1ccccc1`?
LEDGF integ inh: 16*; MBD2 inh: -1; UHRF1 binding: -1; IN multimer act: 0; TRFRET interf: -1; IN-LEDGF confirm: 0

Results for Cc1cc(=O)n(-c2ccc(O)cc2)[nH]1 ?
LEDGF integ inh: 19*; MBD2 inh: -4; UHRF1 binding: 6; IN multimer act: 1; TRFRET interf: -7; IN-LEDGF confirm: -5

How did COc1ccccc1C#Cc1ccc([C@H]2[C@@H](C#N)N(C(=O)C3CC3)[C@H]2CO)cc1 do in these assays?
Casp6 inh: 0

What do the screens show for `C(=NN=C(NN=Cc1cccs1)NN=Cc1cccs1)c1cccs1`?
Casp6 inh: -3; LEDGF integ inh: 34*; MBD2 inh: -4; UHRF1 binding: 5; IN multimer act: 0; TRFRET interf: -1; IN-LEDGF confirm: -11

What do the screens show for `COc1cc(C=C2C(=O)C=CC2=O)ccc1O`?
Casp6 inh: 79*; LEDGF integ inh: 93*; MBD2 inh: 102*; UHRF1 binding: 97*; IN multimer act: 7; TRFRET interf: -37; IN-LEDGF confirm: 24*

How did Cc1ccccc1-c1ccc([C@@H]2[C@H](CO)N3CCCCN(S(C)(=O)=O)C[C@@H]23)cc1 do in these assays?
Casp6 inh: 0

How did Cc1ccc(S(=O)(=O)NC2=C(N3CCN(c4ccccc4F)CC3)C(=O)c3ccccc3C2=O)cc1 do in these assays?
Casp6 inh: 2; LEDGF integ inh: 15*!; MBD2 inh: -5; UHRF1 binding: 0; IN multimer act: 0; TRFRET interf: 2; IN-LEDGF confirm: 2

Results for Cc1nc2sc(C(c3ccco3)N3CCN(c4ccccc4F)CC3)c(O)n2n1 (configuration not stated) ?
LEDGF integ inh: 1; MBD2 inh: -4; UHRF1 binding: -4

How did Brc1cnc2nc(SC/C=C/c3ccccc3)[nH]c2c1 do in these assays?
Casp6 inh: -6; LEDGF integ inh: 37*; MBD2 inh: 0; UHRF1 binding: 1; IN multimer act: 6; TRFRET interf: -29; IN-LEDGF confirm: 4

Results for Cc1cccc(-c2ccc3[nH]c4c(c3c2)CCN2C[C@@H]([C@H](C)OC(=O)Nc3ccccc3C)[C@@H](N(C)C(=O)Nc3ccccc3C)C[C@@H]42)c1 ?
Casp6 inh: -7; LEDGF integ inh: 56*; MBD2 inh: 2; UHRF1 binding: 0; IN multimer act: 2; TRFRET interf: -5; IN-LEDGF confirm: -5

What do the screens show for `CCn1c(SCC(=O)Nc2cc(C)on2)nnc1-c1ccc(S(=O)(=O)N2CCN(C)CC2)cc1`?
LEDGF integ inh: 18*; MBD2 inh: -2; UHRF1 binding: 0; IN multimer act: 0; TRFRET interf: 2; IN-LEDGF confirm: -1

Results for C[C@@H]1CCCCO[C@@H](CN(C)C(=O)Nc2ccc3c(c2)OCO3)[C@@H](C)CN([C@H](C)CO)C(=O)c2cc(NC(=O)c3ccncc3)ccc2O1 ?
Casp6 inh: -1

Results for Cc1noc(C)c1NC(=O)N[C@H]1CC[C@H](CCNC(=O)C2CCCCC2)O[C@@H]1CO ?
Casp6 inh: -2

What do the screens show for `Cc1noc(C)c1S(=O)(=O)N(C)C[C@@H]1OCCCC[C@@H](C)Oc2ccc(NC(=O)NC(C)C)cc2C(=O)N([C@@H](C)CO)C[C@H]1C`?
Casp6 inh: 1

Results for C=CCN(CC=C)C(=S)Nc1ccc2nsnc2c1 ?
Casp6 inh: 21; LEDGF integ inh: 58*; MBD2 inh: -3; UHRF1 binding: 12; IN multimer act: 0; TRFRET interf: 1; IN-LEDGF confirm: -3

What do the screens show for `COCC(=O)N(C)C[C@@H]1Oc2ncc(-c3ccc(C#N)cc3)cc2C(=O)N([C@@H](C)CO)C[C@H]1C`?
Casp6 inh: 4

What do the screens show for `COc1cccc2c(=O)n(CC(=O)N3CCN(c4ccccc4)CC3)ccc12`?
Casp6 inh: 0; LEDGF integ inh: 9; MBD2 inh: -4; UHRF1 binding: 0
